D2 ag-1 – Beta-Arrestin HTS for Positive Allosteric Modulators of the Human D2 Dopamine Receptor: Agonists. DiscoveRx PathHunter D2 beta-arrestin, luminescence, 90 min; 100% = 57 uM dopamine signal. activation, % (test concentration not listed). actives 0.084% (n = 360,000); in the data active = activation above about 40%
Target sequence (P14416 whole entry, looked up): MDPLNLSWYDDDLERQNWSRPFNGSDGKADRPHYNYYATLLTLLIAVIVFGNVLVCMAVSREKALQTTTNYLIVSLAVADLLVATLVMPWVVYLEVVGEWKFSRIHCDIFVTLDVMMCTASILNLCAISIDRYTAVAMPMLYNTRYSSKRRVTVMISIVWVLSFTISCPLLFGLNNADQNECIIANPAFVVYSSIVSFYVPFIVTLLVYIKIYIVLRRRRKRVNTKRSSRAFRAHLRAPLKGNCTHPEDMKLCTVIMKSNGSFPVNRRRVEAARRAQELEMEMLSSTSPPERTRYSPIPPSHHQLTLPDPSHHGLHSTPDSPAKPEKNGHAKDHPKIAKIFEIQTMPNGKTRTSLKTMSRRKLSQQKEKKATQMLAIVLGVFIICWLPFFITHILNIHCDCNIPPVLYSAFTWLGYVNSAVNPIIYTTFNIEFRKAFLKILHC
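Agonist mode: compounds alone added to overnight-plated D2 PathHunter cells for 90 min at 37 C, with 57 uM final dopamine (EC100) defining full response. Beta-arrestin recruitment detected by chemiluminescent reagent, read after 1 h at ambient temperature.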
D2 ag-2 – HTS Assay for Allosteric Agonists of the Human D2 Dopamine Receptor: Primary Screen for Agonists; actives 0.53% (n = 340,000); activation, % at 2 µM; HEK293 T-REx D2 cells, calcium flux agonist mode; AID 485358, 2010; D(2) dopamine receptor (Homo sapiens), P14416;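 active = activation over 3 SD above normal in the single-dose calcium agonist read, cut at about 30% in these data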; also: 0% is about no effect
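Calcium-flux readout, 1 cycle/sec over 180 s following compound pin transfer, in inducible HEK293 Trex D2 cells (force-coupled); dopamine controls included. Positive calcium responses during this window marked compounds as potential agonists.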
D2 antag – HTS Assay for Allosteric Antagonists of the Human D2 Dopamine Receptor: Primary Screen for Antagonists; HEK293 TREx D2 cells, calcium flux, dopamine EC80; inhibition, % at 10 µM; actives 2% (n = 340,000); D(2) dopamine receptor (Homo sapiens), P14416; in the data active = inhibition above about 30%; inactive = below that, where a call was filed; also: 0% is about no effect
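Tetracycline-induced HEK293 TREx cells expressing D2 receptor forced-coupled to calcium signalling, loaded with no-wash calcium dye. Compounds added and calcium flux read 180 s, then dopamine added at EC80 and read a further 180 s.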
D2 PAM-1 – Beta-Arrestin HTS for Positive Allosteric Modulators of the Human D2 Dopamine Receptor: Potentiators; potentiation, % (test concentration not listed); DiscoveRx D2 beta-arrestin cells, luminescence, 90 min; 100% = 57 uM dopamine signal; actives 0.23% (n = 360,000); D(2) dopamine receptor (Homo sapiens), P14416; AID 624464, 2012; in the data active = potentiation above about 50%
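PathHunter beta-arrestin assay in DiscoveRx D2 cells. Compounds were added with an EC20 of dopamine (50 nM final) for 90 min at 37 deg C. Luminescence was read 1 h after detection reagent, with 57 uM dopamine as the EC100 control.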
D2 PAM-2 – HTS Assay for Positive Allosteric Modulators of the Human D2 Dopamine Receptor: Primary Screen for Potentiators. actives 0.34% (n = 340,000). HEK293 T-REx D2, calcium flux, EC20 dopamine potentiation. AID 485347, 2010. potentiation, % at 10 µM. D(2) dopamine receptor (Homo sapiens), P14416;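 active = potentiation over 3 SD above the plate norm, cut at about 30% in these data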; also: 0% is about no effect
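Primary screen. Calcium kinetics in induced HEK293 T-REx D2 cells: compound pre-addition 180 s, EC20 dopamine, 180 s more.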
The depositor's hits bear a star; ? = inconclusive; · = not tested or not shown. Hits are enriched below; roughly 2.4% of the tested compounds scored in any of these assays.

SMILES | D2 ag-1 | D2 ag-2 | D2 antag | D2 PAM-1 | D2 PAM-2
COCCNC(=O)/C(C#N)=C/c1cc(C(C)C)c(OC)cc1C | -8 | -1 | 24 | -4 | -23
Cc1ccc(C(=O)NC2CCCC2)cc1S(=O)(=O)N1CCCCC1 | 6 | -1 | 32* | -13 | -2
COC(=O)c1ccccc1NC(=O)c1cc2cc(C)ccc2n1C | · | · | · | · | -5
Cc1cc(F)ccc1Oc1cc(NN2CCCCC2)c([N+](=O)[O-])cc1[N+](=O)[O-] | 0 | 0 | 30* | -6 | 1
OCCC1CN(Cc2ccc(F)cc2)CCN1CCc1ccccc1 (stereo not drawn) | -2 | -3 | 43* | -2 | -2
CCn1c(SCC(=O)Nc2ccccc2)nc2c(c1=O)SCC2 | -1 | · | · | -6 | ·
Cc1ccc(C)c(N2CCN(C(=O)Cn3c(=O)c4cccn4c4ccc(F)cc43)CC2)c1 | · | 0 | · | · | 3
COc1ccc(OCc2cc(C(=O)NC(C)Cc3ccccn3)no2)c(Cl)c1 (stereo not drawn) | 9 | -1 | 33* | -12 | -7
CCOC(=O)C1CCCN(C(=O)c2ccccc2SCCOC)C1 (stereo not drawn) | 3 | 0 | 30* | -1 | 0
C=CCN1C(=O)/C(=C/C=C2/N(CC)c3ccc(S(=O)(=O)N(C)C)cc3N2CC)SC1=S | -3 | 52* | 16 | -16 | 1
O=C(NCCCN1CCCC1=O)c1ccc2c(c1)NC(=O)C(N1CCOCC1)S2 (stereo not drawn) | 2 | 1 | 33* | 13 | ·
CCOc1ccc(S(=O)(=O)NCCC(=O)NCCOc2ccccc2)cc1 | -2 | 0 | -8 | ? | -5
CC1CCCCN1C(=O)c1cc(-c2ccc3c(c2)OCO3)on1 (stereo not drawn) | -4 | 0 | -32 | -2 | 11
Cn1cc(CC(=O)NCCN2CCOCC2)c2ccccc21 | 0 | 0 | 24 | -10 | 39*
CC(=O)C1=NOC(CNC(=O)c2c(-c3ccccc3Cl)noc2C)C1 (stereo not drawn) | 7 | 0 | -6 | -2 | 32*
Cc1ccc(NC(=O)c2ncn(CCCN3CCN(c4ccccn4)CC3)n2)cc1C | 0 | · | · | -12 | ·
CC1(NC(=O)c2cc(Cl)nc3ccccc23)CCS(=O)(=O)C1 (stereo not drawn) | -3 | 0 | 7 | 0 | 5
COc1cccc(C2=CC(c3ccccc3F)n3ncc(C(=O)Nc4ccc(F)cc4)c3N2)c1 (stereo not drawn) | · | · | · | · | -1
O=C(CSc1nccn1-c1ccc(F)cc1)Nc1ccc(OC(F)(F)F)cc1 | · | 1 | · | · | -16
O=C(c1ccc(Cl)cc1)c1coc2ccc(O)cc12 | -3 | 0 | 35* | -3 | 0
CCOC(=O)N1CCN(C(=O)C(=O)Nc2sc3c(c2C(N)=O)CC(C)(C)OC3)CC1 | -1 | 0 | 33* | 7 | 5
CCOC(=O)C1CCN(S(=O)(=O)c2cnc[nH]2)CC1 | -4 | 0 | 35* | -24 | 4
Cc1onc(-c2ccccc2)c1C(=O)N(CC(C)C)c1c(N)n(CC(C)C)c(=O)[nH]c1=O | -2 | · | · | -4 | 30*
CCOC(=O)c1nccnc1C(=O)Nc1ccc(C(F)(F)F)cc1 | -4 | 0 | 1 | -3 | -3
CC(NC(=O)c1cc(S(=O)(=O)N(C)C)ccc1Cl)C1CC2CCC1C2 (stereo not drawn) | 0 | 0 | 35* | -1 | -5
SMILES | D2 ag-1 | D2 ag-2 | D2 antag | D2 PAM-1 | D2 PAM-2
O=C(Oc1cccc(C(=S)N2CCOCC2)c1)c1cc([N+](=O)[O-])cc([N+](=O)[O-])c1 | 41* | 0 | 3 | 25 | -1
O=C(c1ccco1)N1CCN(C(c2ccccn2)c2nnnn2C2CCCC2)CC1 (stereo not drawn) | -1 | 0 | -13 | 7 | 35*
CCOc1ccc2cc(S(=O)(=O)n3ccnc3C)ccc2c1 | -3 | 0 | -5 | -4 | 37*
N/C(=N\c1nc2c(c(=O)[nH]1)CCCC2)Nc1ccccc1 | 0 | 0 | -4 | 11 | 8
COc1ccc(C)cc1NC(=O)CNC(c1ccccc1)c1ccccc1 | -3 | 1 | 37* | -11 | 5
O=C1CC(C(=O)Nc2ccc(F)c(Cl)c2)N=C(N2CCCCC2)N1 (stereo not drawn) | -3 | 0 | 30* | -10 | -21
Cc1nc(-c2ccccc2)sc1-c1n[nH]c(=S)n1C | 2 | 1 | -5 | -17 | 41*
COc1ccc(CCNC(=O)CCNC(=O)c2ccc(Br)cc2)cc1OC | 0 | 35* | -8 | -2 | -9
CCN(CC)CCn1c(=S)[nH]c2cc(C(=O)NCc3ccc(C)cc3)ccc2c1=O | 0 | 0 | 36* | -14 | -12
C/C(=N\NC(=O)c1ccc(Cn2cc(Br)cn2)o1)c1cccc(NC(=O)C(C)(C)C)c1 | -1 | 2 | 8 | 22 | -5
CCOC(=O)C1CCCN(C(=O)CSc2ccccc2)C1 (stereo not drawn) | -1 | 0 | 4 | -6 | -8
CCCSCCCNC(=O)c1cc2c(s1)CS(=O)(=O)C2 | -1 | 0 | -5 | 5 | 0
CN(C(=O)c1ccc(COc2ccccc2Br)o1)c1ccccc1 | 3 | -1 | 44* | -2 | -16
O=C(Nc1ccccc1)c1ccc2snnc2c1 | -5 | -1 | -4 | -2 | -4
COc1ccccc1C(=O)C1CCCN(C(=O)c2cnn(C(C)C)c2)C1 (stereo not drawn) | -1 | 0 | 10 | -10 | 1
Cc1cc(C)c(NC(=O)c2ccc(CN3CCc4ccccc4C3)cc2)c(C)c1 | -1 | 8 | 52* | -43 | -24
N/C(=N\OC(=O)c1ccc(Cl)cc1)c1ccccn1 | 15 | 1 | -13 | 16 | 4
OCCN1CCN(Cc2cc(Cl)c3cccnc3c2O)CC1 | 1 | 0 | 3 | -24 | -9
c1ccc(CCc2nc(-c3ccccc3)no2)cc1 | -1 | 1 | 15 | -11 | 39*
